Results filed as inconclusive are left out. Active and inactive are the calls of the source. Calls follow the shape of the dose curve; as a rule, active = well fitted curve in the direction sought with a large enough effect; inconclusive = small, poorly fitted or top-dose-only effect, or another doubt; inactive = no such curve, though single readings can be large; an effect the other way counts as inactive or inconclusive.

Test [1] in a line: Quantitative high throughput screen for delayed death inhibitors of the malarial parasite plastid, 48 hour incubation (AID 488752). Also: nearly all actives have a fitted effect of over 65% in size. A digest of the protocol: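 One-generation (48 h) growth assay: a decrease in luciferase signal from an integrated reporter in P. falciparum-infected red cells (0.1% parasitemia, 2% hematocrit) after compound exposure at 37 C indicates parasite inhibition.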

Test [2] addresses Thioredoxin reductase 1, cytoplasmic (Rattus norvegicus) (UniProt O89049). In words: qHTS Assay for Substrates of Mammalian Selenoprotein Thioredoxin Reductase 1 (TrxR1) (AID 488772).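 Also: series mostly up to about 57 µM; a drop in NADPH fluorescence below the no-compound background marks a TrxR1 substrate.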 In outline:
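In this dual-purpose format, potential substrates are identified from the first fluorescence read after selenite addition, not from the 8-minute delta. Rat enzyme is preincubated with NADPH and then with compound at ~22 deg C.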
A general note: Quantitative high-throughput screening tests each substance at several concentrations.

Test [3] shares this target. In words: qHTS Assay for Inhibitors of Mammalian Selenoprotein Thioredoxin Reductase 1 (TrxR1) (AID 488773).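 Also: drop in NADPH fluorescence over an 8 min run after selenite addition; series mostly up to about 57 µM; nearly all actives have a fitted effect of over 40% in size.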 The settings on record: Potency: inhibition. In outline:
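Inhibition is scored from the loss of NADPH fluorescence between first and last reads of an 8-min kinetic run. Selenite (400 uM) was the substrate, added after 15 min compound preincubation at room temperature.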

The target of test [4] is Flap endonuclease 1 (Homo sapiens) (UniProt P39748). In words: qHTS Validation Assay for the Inhibitors of Human Flap endonuclease 1 (FEN1) (AID 488816). Also: potency is read from the fitted curve at half-maximal effect. A digest of the protocol:
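Steps: add FEN1 (10 nM reagent) or buffer only; pin compounds; hold 15 min at room temperature; start with substrate, 50 nM final; read at 0 and 15 min; correct, normalize and fit a four-parameter Hill curve.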

The target in test [5] is M-phase phosphoprotein 8 (Homo sapiens) (UniProt Q99549). Put plainly: qHTS Validation Assay for Inhibitors for MPP8 Chromodomain Interactions with Methylated Histone Tails (AID 488949). Also: nearly all actives have a fitted effect of over 55% in size. Also: potency is read from the fitted curve at half-maximal effect. A digest of the protocol: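 MPP8 (50 nM) was pre-bound to 50 nM biotinylated H3(1-18)K9me3 peptide in PBS pH 7.4 with 0.01% Tween-20. Compounds were then added for 30 min at room temperature, and complex disruption was read by AlphaScreen with streptavidin donor and nickel-chelate acceptor beads.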

Test [6] deals with Chromobox protein homolog 1 (Homo sapiens) (UniProt P83916). In words: qHTS Validation Assay for Inhibitors of HP1-beta Chromodomain Interactions with Methylated Histone Tails (AID 488953). Also: nearly all actives have a fitted effect of over 50% in size. Also: potency is read from the fitted curve at half-maximal effect. A digest of the protocol: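 AlphaScreen proximity signal from streptavidin donor and nickel chelate acceptor beads (final 10 ug/mL) after 30 min dark incubation. Compounds had 30 min at room temperature with preformed complex of 50 nM HP1-beta and 50 nM b-H3(1-18)K9me3 in PBS pH 7.4 with 0.01% Tween-20.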

The target of test [7] is Methanococcus maripaludis chaperonin (MmCpn) (UniProt Q6LX38). Put plainly: High-Throughput Screening for Modulators of Cytosolic Chaperonin Activity: MmCpn Primary Screen (AID 488978).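 Also: 50 nM MmCpn enzyme hydrolysing 30 µM ATP at 37 °C.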 A digest of the protocol: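 MmCpn at 50 nM final was preincubated 5 min at RT with compound. ATP was then added at 30 uM final for 10 min at 37 C. ADP formed was detected by Transcreener HTRF (665/590 nm).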

In test [8] the target is Transient receptor potential cation channel subfamily V member 1 (Homo sapiens) (UniProt Q8NER1). In words: HTS Assay for Compounds that Act as Enhancers of the Vanilloid Receptor 1 (AID 488979). A digest of the protocol:
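TRPV1-expressing cells loaded with Fluo-8 calcium dye; compounds added and calcium influx read kinetically for 3 min (agonist phase), then capsaicin at EC20 added and read 2 min more for enhancement. Fluorescence ex 480/em 520 nm.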

The target of test [9] is Thyrotropin receptor (Homo sapiens) (UniProt P16473). In words: qHTS Assay for Antagonists of the Thyroid Stimulating Hormone Receptor (AID 488980). Also: series mostly up to about 58 µM. In outline: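 TSHR-transfected HEK293 cells (2000/well) in HEPES-buffered HBSS with 70 uM RO 20-1724 were stimulated with 4 nM TSH (EC80, final) in the presence of compound. cAMP was measured by HTRF competition after lysis and 30 min at RT.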

Test [10] can be described thus: Quantitative high throughput screen for delayed death inhibitors of the malarial parasite plastid, 96 hour incubation (AID 488745). Also: nearly all actives have a fitted effect of over 70% in size. Also: potency is read from the fitted curve at half-maximal effect. In outline: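 Decreased firefly luciferase luminescence indicates inhibited growth of reporter-integrated P. falciparum after two generations (96 h, 37 C, 5% CO2). Infected erythrocytes at 0.1% parasitemia, 2% hematocrit, in Albumax-supplemented RPMI 1640.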

Chain of Flap endonuclease 1 (Homo sapiens) (P39748 whole entry, looked up): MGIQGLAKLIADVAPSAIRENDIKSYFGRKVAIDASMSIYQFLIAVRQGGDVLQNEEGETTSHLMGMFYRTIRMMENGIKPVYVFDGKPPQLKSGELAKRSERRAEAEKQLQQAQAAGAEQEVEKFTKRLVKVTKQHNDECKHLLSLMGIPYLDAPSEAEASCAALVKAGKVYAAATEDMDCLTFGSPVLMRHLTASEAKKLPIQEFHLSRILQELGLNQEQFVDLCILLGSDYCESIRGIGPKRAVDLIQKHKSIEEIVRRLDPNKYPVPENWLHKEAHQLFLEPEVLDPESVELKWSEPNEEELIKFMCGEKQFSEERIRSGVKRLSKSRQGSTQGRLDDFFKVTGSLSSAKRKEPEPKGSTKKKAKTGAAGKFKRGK
Chain of Thioredoxin reductase 1, cytoplasmic (Rattus norvegicus) (O89049 whole entry, looked up): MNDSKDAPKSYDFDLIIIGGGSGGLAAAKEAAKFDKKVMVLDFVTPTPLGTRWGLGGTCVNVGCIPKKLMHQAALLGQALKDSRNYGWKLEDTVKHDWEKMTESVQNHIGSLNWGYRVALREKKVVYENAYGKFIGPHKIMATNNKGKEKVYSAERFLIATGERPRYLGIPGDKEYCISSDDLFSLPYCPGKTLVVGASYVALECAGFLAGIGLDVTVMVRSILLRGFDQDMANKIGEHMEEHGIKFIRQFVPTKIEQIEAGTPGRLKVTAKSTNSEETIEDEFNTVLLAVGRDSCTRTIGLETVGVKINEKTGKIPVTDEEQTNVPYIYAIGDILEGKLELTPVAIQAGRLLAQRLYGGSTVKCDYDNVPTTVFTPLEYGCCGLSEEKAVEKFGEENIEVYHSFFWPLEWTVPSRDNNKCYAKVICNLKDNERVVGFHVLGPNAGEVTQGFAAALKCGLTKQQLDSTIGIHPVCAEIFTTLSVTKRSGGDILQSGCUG
Chain of Thyrotropin receptor (Homo sapiens) (P16473 whole entry, looked up): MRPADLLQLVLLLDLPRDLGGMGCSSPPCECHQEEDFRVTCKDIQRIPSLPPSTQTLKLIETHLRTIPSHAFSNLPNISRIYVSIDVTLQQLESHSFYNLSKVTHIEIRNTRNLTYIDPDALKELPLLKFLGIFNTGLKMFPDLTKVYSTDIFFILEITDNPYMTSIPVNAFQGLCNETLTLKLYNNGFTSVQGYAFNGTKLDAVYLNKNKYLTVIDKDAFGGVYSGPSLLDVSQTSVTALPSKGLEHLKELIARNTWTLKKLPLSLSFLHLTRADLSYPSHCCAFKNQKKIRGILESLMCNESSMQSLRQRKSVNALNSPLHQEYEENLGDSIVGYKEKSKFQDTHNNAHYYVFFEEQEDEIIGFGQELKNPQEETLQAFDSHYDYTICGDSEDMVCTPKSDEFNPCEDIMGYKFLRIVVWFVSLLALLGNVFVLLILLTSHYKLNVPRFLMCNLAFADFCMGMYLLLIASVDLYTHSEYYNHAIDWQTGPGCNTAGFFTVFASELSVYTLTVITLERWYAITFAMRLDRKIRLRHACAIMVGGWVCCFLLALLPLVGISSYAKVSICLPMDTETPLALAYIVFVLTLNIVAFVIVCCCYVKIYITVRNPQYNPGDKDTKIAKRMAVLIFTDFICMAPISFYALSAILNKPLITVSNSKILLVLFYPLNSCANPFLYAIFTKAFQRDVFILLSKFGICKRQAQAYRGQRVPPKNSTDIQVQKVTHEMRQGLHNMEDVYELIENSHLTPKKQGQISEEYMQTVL
Chain of Transient receptor potential cation channel subfamily V member 1 (Homo sapiens) (Q8NER1 whole entry, looked up): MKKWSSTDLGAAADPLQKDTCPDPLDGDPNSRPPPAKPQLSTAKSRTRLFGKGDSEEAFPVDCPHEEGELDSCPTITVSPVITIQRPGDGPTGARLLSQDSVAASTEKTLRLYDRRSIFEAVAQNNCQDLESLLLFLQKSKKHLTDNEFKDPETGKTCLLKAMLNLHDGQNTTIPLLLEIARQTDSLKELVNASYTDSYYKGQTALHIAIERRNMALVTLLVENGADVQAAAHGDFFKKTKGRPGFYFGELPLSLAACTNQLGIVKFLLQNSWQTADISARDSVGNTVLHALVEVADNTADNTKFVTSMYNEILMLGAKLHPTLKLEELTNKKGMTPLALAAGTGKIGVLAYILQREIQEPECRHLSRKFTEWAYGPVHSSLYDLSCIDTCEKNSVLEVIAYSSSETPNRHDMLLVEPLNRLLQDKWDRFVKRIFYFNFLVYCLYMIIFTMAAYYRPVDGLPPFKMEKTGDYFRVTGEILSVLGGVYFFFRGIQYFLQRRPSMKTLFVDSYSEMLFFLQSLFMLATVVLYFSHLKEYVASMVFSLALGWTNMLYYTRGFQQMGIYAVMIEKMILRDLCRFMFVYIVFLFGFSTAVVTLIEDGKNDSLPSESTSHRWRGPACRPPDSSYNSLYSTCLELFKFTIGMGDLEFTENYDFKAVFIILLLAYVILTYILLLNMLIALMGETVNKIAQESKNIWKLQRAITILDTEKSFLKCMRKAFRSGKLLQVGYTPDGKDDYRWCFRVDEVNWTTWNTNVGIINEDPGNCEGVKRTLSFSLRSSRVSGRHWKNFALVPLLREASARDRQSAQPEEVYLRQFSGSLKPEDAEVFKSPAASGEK
Chain of M-phase phosphoprotein 8 (Homo sapiens) (Q99549 whole entry, looked up): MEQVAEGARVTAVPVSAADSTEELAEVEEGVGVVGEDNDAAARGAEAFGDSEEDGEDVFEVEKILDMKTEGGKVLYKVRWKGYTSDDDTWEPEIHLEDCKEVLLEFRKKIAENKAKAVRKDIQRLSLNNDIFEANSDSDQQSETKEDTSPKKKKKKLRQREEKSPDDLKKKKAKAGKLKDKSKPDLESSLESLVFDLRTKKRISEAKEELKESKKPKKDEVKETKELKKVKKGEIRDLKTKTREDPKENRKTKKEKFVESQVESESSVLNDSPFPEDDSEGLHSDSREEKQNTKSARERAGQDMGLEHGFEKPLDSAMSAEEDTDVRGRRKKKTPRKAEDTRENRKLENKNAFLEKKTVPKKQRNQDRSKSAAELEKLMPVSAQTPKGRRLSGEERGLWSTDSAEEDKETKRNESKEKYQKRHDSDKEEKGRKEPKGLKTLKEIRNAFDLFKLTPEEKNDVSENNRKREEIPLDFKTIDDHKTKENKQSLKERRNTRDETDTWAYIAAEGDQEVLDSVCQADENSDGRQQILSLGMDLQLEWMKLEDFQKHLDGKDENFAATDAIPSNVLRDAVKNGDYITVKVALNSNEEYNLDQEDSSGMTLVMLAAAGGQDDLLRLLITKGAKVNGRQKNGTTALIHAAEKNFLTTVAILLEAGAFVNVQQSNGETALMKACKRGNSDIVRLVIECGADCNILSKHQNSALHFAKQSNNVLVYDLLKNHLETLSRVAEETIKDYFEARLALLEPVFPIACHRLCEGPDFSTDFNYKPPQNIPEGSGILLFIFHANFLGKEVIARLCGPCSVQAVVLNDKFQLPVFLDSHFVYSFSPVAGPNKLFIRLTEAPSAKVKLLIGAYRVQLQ
Chain of Methanococcus maripaludis chaperonin (MmCpn) (Q6LX38 1-543): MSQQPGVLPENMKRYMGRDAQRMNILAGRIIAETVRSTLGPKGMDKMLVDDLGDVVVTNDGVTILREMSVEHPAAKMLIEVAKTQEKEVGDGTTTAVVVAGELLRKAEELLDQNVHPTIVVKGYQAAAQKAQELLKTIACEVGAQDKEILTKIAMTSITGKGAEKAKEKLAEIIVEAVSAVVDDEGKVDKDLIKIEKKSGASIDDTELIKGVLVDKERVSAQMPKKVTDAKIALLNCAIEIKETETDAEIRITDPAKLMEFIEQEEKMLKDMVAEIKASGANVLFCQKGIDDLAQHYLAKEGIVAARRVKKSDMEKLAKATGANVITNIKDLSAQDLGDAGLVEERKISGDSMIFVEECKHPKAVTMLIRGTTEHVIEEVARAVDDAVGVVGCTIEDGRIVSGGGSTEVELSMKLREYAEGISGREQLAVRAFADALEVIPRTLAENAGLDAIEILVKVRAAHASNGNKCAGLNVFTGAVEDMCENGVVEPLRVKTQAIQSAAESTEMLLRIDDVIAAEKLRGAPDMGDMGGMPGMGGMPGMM
Chain of Chromobox protein homolog 1 (Homo sapiens) (P83916 whole entry, looked up): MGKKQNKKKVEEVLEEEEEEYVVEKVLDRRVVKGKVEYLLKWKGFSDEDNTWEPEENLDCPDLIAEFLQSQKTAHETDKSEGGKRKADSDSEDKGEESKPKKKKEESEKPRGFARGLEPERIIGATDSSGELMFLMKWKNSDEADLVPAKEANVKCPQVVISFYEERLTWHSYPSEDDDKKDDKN

As for `CN(C(=O)CCCOc1ccc2[nH]c(=O)ccc2c1)C1CCCCC1`, the Potency result in test [1], in test [3], in [4], in test [5] and in [6] was “inactive” in each case. For the same molecule, the result in test [2], in test [7], in [8] and in [9] was inactive.
Take `CCN(CC)CCOCCOC(=O)C1(c2ccccc2)CCCC1`: the Potency result in test [1], in test [3], in [4], in [5] and in test [6] was “inactive” throughout. In addition, the result in [7], in test [8] and in [9] was inactive.
On to `FC(F)(F)c1ccccc1-n1ccnc1`, for which the Potency result in test [1], in test [3], in test [4] and in [5] was “inactive” each time. Moreover, the result in test [2], in test [7] and in [8] was inactive.
Turning to `CCCCNc1ccc(C(=O)OCCN(C)C)cc1`, the Potency result in [1], in test [3], in test [4], in test [5] and in test [6] was “inactive” in each case. Besides, the result in test [2], in [7] and in test [8] was inactive.
On to `OCCN1CCN(CCCN2c3ccccc3C=Cc3ccccc32)CC1`, for which the Potency in test [10] was 13.1 µM (active). Also, the Potency entry in test [3], in test [4] and in test [5] was “inactive” in each case. Moreover, the molecule was called inactive in [7], in [8] and in [9].
As to `CCN(CC)CCNC(=O)c1cc(S(C)(=O)=O)ccc1OC`, the Potency result in test [10], in test [3], in [4], in test [5] and in test [6] was “inactive” in each case. Also, the molecule was called inactive in test [7], in test [8] and in [9].
On to `CC[N+](C)(C)c1cccc(O)c1`, for which the Potency result in [1], in test [5] and in test [6] was “inactive” in each case. Also, the call in test [2], in test [7], in [8] and in test [9] was inactive.
In the case of `Nc1nc(N)c2nc(-c3ccccc3)c(N)nc2n1`, the Potency in [10] is 8.28 µM (active). In addition, the Potency entry in [3], in test [4] and in test [5] was “inactive” each time. The result in test [7], in test [8] and in [9] was inactive.
Take `CC(C)NNC(=O)c1ccncc1`: the Potency entry in test [1], in [3], in test [4], in test [5] and in test [6] was “inactive” throughout. The result in [2], in test [7], in [8] and in test [9] was inactive.
On to `C[C@H](CS)C(=O)N1CCC[C@H]1C(=O)O`, for which the Potency entry in test [10] and in test [5] was “inactive” throughout. The outcome in [7] and in test [9] was inactive.
Regarding `CC(C)COCC(CN(Cc1ccccc1)c1ccccc1)N1CCCC1` (stereo not given), the Potency entry in [10], in test [3], in test [4], in test [5] and in [6] was “inactive” in each case. In addition, the molecule was called inactive in test [7] and in [8].
As for `CCNC(=O)N1CCN(CCCC(c2ccc(F)cc2)c2ccc(F)cc2)CC1`, the Potency in test [10] was 1.65 µM (active). For the same molecule, the Potency result in [3] and in [5] was “inactive” in each case. The call in test [7] and in test [9] was inactive.
`C#CCN(C)CCCOc1ccc(Cl)cc1Cl`: the Potency result in test [1], in test [3], in test [4], in test [5] and in test [6] was “inactive” in each case. The result in test [2], in test [7] and in test [8] was inactive.
`CC(=O)[C@]1(O)Cc2c(O)c3c(c(O)c2[C@@H](O[C@H]2C[C@H](N)[C@H](O)[C@H](C)O2)C1)C(=O)c1ccccc1C3=O`: the Potency in [10] is 3.29 µM (active); in test [4], 26.7 µM (active); in test [5], 28.2 µM (active); in test [6], 39.8 µM (active). Further, the result in test [2], in test [7] and in test [9] was inactive.
In the case of `C[C@]12CCC(=O)C=C1CC[C@@H]1[C@@H]2CC[C@@]2(C)[C@H]1CC[C@]2(O)C(=O)CO`, the Potency result in test [10], in [3], in [5] and in test [6] was “inactive” each time. Besides, the result in [7], in test [8] and in test [9] was inactive.
As for `NC(=O)N1c2ccccc2C=Cc2ccccc21`, the Potency entry in test [10], in [3], in test [4], in test [5] and in test [6] was “inactive” in each case. Also, the outcome in test [7] and in test [8] was inactive.
Take `NS(=O)(=O)c1cc2c(cc1Cl)NC(C1CC3C=CC1C3)NS2(=O)=O` (stereo not given): the Potency entry in test [1], in [3], in test [4], in test [5] and in test [6] was “inactive” each time. Besides, the outcome in test [7] and in [8] was inactive.
Regarding `CC(C)NCC(O)c1cc(O)cc(O)c1` (stereo not given), the Potency entry in [10], in test [3], in [5] and in [6] was “inactive” each time. Further, the molecule was called inactive in [2], in test [7], in test [8] and in [9].

(Values after PubChem BioAssay (NCATS).)
